FLuc inh: Photinus pyralis luciferase inhibition | AID 1347043 | Potency, µM (titrated, usually from 115 µM), hits mostly inhibitors | 76,000 tested, 2.5% active | purified P. pyralis luciferase, luminescence, biochemical; further: on the % scale 0 is the no-effect control and ±100 the full control effect; nearly all actives have a fitted effect of over 65% in size
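Luminescence read by CCD imaging after purified firefly luciferase (10nM final) was added to substrate buffer holding 10uM D-luciferin and 10uM ATP, pH 7.5, pre-dosed with compound.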
GPT2 inhibitor: GPT2 alanine aminotransferase inhibition; Potency, µM (series often up to 57.7 µM), without a hit: top-dose activity change, negative = inhibition, actives largely listed as inhibitors; Recombinant GPT2, coupled pyruvate oxidase/HRP Amplex Red fluorescence; AID 1671188; Q8TD30; 100,000 tested, 0.25% active; further: on the % scale 0 is the no-effect control and ±100 the full control effect; nearly all actives have a fitted effect of over 60% in size
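Fluorescence read-out: pyruvate from GPT2 turnover coupled to pyruvate oxidase, HRP and Amplex Red (0.2mM ThPP, 0.2U/mL PO and HRP, 50uM Amplex final). Substrates 250uM a-KG, 2mM L-alanine; enzyme 10ng/uL; 30 min RT.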
NPR1 antag: human Npr1 receptor antagonism. HEK293 hNpr1 GloSensor cGMP, ANP-stimulated luminescence. Potency, µM (titrated, usually from 46.3 µM), inactives show at the highest dose activity change, negative = inhibition, usual class: inhibitors. 76,000 tested, 1.6% active. AID 1347048; calls by dose curve; further: on the % scale 0 is the no-effect control and ±100 the full control effect; nearly all actives have a fitted effect of over 60% in size
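HEK293 cells stably expressing human Npr1 and cGMP GloSensor pGS-40F, loaded 2 h with 2% GloSensor reagent, given compound 30 min at room temperature. Luminescence read before and 20 min after 0.1 nM hNppA.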
3T3 cytotox: kills NIH 3T3 cells; NIH 3T3 viability, CellTiter-Glo ATP luminescence, 48-72 h; Potency, µM (top dose mostly 96.7 µM), inactives show top-dose activity change, negative = cytotoxicity, usual class: inhibitors; 94,000 tested, 4.3% active; AID 1345082; further: on the % scale 0 is the no-effect control and ±100 the full control effect; nearly all actives have a fitted effect of over 55% in size
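Viability of NIH 3T3 cells after 48 or 72 hr compound treatment at 37 °C was assessed by CellTiter-Glo, with luminescence imaged following a 10 min room-temperature step.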
HEK293 tox: cytotoxic compounds in HEK 293 cells; HEK 293 viability, ATP luminescence (CellTiter-Glo), 48-72 h; Potency, µM (top dose mostly 115 µM), for the others: at the top dose activity change, negative = cytotoxicity, actives largely listed as inhibitors; 94,000 tested, 6.6% active; AID 1345083; further: on the % scale 0 is the no-effect control and ±100 the full control effect; nearly all actives have a fitted effect of over 60% in size
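HEK 293 seeded at 250 cells/well receive compound via pintool. After 48 or 72 hr at 37 degree Celsius, 5% CO2 and 95% humidity, CellTiter-Glo is dispensed and luminescence read following 10 min at room temperature.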
NPR1 antag cnf: confirmation of human Npr1 natriuretic peptide receptor antagonists; shares compounds with NPR1 antag; HEK293 hNpr1 cGMP GloSensor luminescence, ANP-stimulated; Potency, µM (top dose mostly 57.6 µM), inactives show top-dose activity change, negative = inhibition, most hits filed as inhibitors; 1,400 tested, 76% active; AID 1347044; calls by dose curve; further: nearly all actives have a fitted effect of over 70% in size
Npr2 selectivity: hNpr2 antagonism, selectivity versus Npr1; Potency, µM (top dose mostly 57.6 µM), inactives show at the top dose activity change, negative = inhibition, usual class: inhibitors; HEK293 hNpr2 GloSensor cGMP luminescence, CNP-stimulated; shares compounds with NPR1 antag; AID 1347046; 1,400 tested, 67% active; calls by dose curve; further: nearly all actives have a fitted effect of over 70% in size
Target sequence (P20594 whole entry, looked up): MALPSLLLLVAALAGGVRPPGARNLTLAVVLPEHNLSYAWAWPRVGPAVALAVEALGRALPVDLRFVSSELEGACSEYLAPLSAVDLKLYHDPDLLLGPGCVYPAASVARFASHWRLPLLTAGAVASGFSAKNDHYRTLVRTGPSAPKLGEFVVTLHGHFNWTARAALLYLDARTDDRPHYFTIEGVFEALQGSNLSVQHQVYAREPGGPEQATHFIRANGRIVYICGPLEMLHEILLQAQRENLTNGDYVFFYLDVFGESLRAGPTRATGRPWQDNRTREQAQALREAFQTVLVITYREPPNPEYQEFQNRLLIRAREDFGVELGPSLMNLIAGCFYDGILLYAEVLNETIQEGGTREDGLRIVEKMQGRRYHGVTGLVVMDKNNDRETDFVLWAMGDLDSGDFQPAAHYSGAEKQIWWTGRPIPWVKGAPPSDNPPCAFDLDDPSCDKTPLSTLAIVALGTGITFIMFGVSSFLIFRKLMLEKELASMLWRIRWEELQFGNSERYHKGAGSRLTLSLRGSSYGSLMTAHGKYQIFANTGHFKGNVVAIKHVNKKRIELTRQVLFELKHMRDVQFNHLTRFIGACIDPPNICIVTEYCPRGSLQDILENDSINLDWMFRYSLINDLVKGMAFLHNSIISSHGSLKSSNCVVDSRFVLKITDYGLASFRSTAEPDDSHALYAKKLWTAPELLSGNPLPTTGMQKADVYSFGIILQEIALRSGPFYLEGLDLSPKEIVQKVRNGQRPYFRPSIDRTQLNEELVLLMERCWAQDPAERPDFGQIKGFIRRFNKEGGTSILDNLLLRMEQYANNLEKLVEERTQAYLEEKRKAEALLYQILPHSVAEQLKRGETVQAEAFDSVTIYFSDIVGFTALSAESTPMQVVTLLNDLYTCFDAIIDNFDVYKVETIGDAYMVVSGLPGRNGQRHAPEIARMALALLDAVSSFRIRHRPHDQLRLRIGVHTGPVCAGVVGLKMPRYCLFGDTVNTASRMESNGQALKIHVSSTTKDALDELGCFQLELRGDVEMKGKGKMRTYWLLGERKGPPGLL
FLuc counter: counter-screen for Npr1 antagonists: firefly luciferase inhibitors; 1,400 tested, 0.7% active; Potency, µM (titrated, usually from 57.6 µM), without a hit: at the top dose activity change, negative = inhibition, usual class: inhibitors; AID 1347047; purified FLuc enzyme, luminescence, Km substrate; shares compounds with NPR1 antag; further: series mostly up to about 58 µM; 0% is about no effect
GloSensor ctrl: control cell line activity, Npr1 antagonist counter-screen | shares compounds with NPR1 antag | HEK293 GloSensor cGMP, SNP-stimulated, luminescence | Potency, µM (doses to about 57.6 µM), inactives show at the top dose activity change, negative = inhibition, hits mostly inhibitors | 1,400 tested, 69% active; calls by dose curve; further: on the % scale 0 is the no-effect control and ±100 the full control effect; nearly all actives have a fitted effect of over 70% in size
Numbers without * were called inactive; i = inactive; ? = inconclusive; / = no result shown; [ ] = another dose, or the depositor's remark. In the library only some 10% were active in any assay of this set; here they are far more common. Unless noted, the call rests on the fitted dose curve; in most records, active means well fitted curve in the direction sought with a large enough effect; inconclusive means small, poorly fitted or top-dose-only effect, or another doubt; inactive means no such curve, though single readings can be large; an effect the other way counts as inactive or inconclusive. Potency means the concentration at half of the fitted maximal effect.

SMILES	FLuc inh	GPT2 inhibitor	NPR1 antag	3T3 cytotox	HEK293 tox	NPR1 antag cnf	Npr2 selectivity	FLuc counter	GloSensor ctrl
O=C(Nc1ccc(Cl)cc1)c1nc2c(o1)CCN(Cc1cccc(F)c1F)CC2	i	-3%[88.5 µM]	3.5µM*	?	32µM*	6.3µM*	9.9µM*	-6%[86.2 µM]	7µM*
Cc1oc(C(O)c2ccccc2F)nc1C(=O)Nc1ccccc1C(N)=O (centres undefined)	i	-8%[88.5 µM]	25µM*	?	?	31µM*	35µM*	3%[86.2 µM]	35µM*
O=C(c1cc(F)ccc1F)N1CCC2(CC1)N=C(c1ccc(Cl)cc1)NO2	i	i	16µM*	?	?	24µM*	22µM*	-3%	24µM*
Cc1ccc(C(=O)N2CCC3(CC2)CC(N(Cc2ccc(F)cc2)C2CC2)CCO3)cc1 (centres undefined)	i	i	?	?	?	/	/	/	/
Cc1c(C(C)NC(=O)c2cc(CC(C)C)nn2C)cnn1-c1ccccc1 (centres undefined)	i	0%	0.28µM*	-42%	-81%	0.43µM*	0.48µM*	0%	0.43µM*
COc1ccc(CN2C(=O)[C@@H]3C[C@@H](CN3Cc3cccs3)Oc3ccccc32)cc1	i	-3%[88.5 µM]	?	?	79µM*	?	?	-20%[86.2 µM]	0%[86.2 µM]
Cc1cccc(-n2nc(C)c(CCC(=O)NC3CC3)c2Oc2ccc(F)cc2F)c1	i	i	-4%	?	?	/	/	/	/
Cn1c(N2CCN(C(=O)CC[C@H]3NC(=O)c4ccccc4NC3=O)CC2)nc2ccccc21	i	i	-8%	0%	-2%	/	/	/	/
O=C(c1cc(F)ccc1F)N1CC(Oc2cccc(-c3nc(-c4ccccc4)no3)c2)C1	?	i	-1%	?	?	/	/	/	/
CC(C(=O)N1CC(n2cc(C(=O)NCC3CC3)nn2)C1)c1ccccc1 (centres undefined)	/	-9%	/	i	4%	/	/	/	/
O=S(=O)(Cc1ccccc1)NC[C@H]1Cn2cc(-c3ccccc3)nc2CO1	?	-4%[88.5 µM]	5%[70.6 µM]	-18%[138 µM]	?	/	/	/	/
Cc1cnccc1CN(C)C(=O)c1cc(COc2ccc(-n3cncn3)cc2)on1	i	2%	7.1µM*	?	?	5.4µM*	9.7µM*	0%	5.4µM*
Clc1cccc(-c2cnc([C@@H]3COCCN3Cc3cnc4ccccc4c3)[nH]2)c1	i	0%[88.5 µM]	28µM*	79µM*	63µM*	?	?	-1%[86.2 µM]	?
CN(Cc1cccnc1)Cc1ccccc1C(F)(F)F	i	3%[88.5 µM]	0%[70.6 µM]	-4%[138 µM]	4%[172 µM]	/	/	/	/
COc1cc(CN2CCC(C)(c3noc(C4CCOCC4)n3)CC2)cc(OC)c1	i	?	?	-8%	-4%	?	?	0%	3%
COc1cccc(CN2C[C@@H]3C(=O)N(CCN4CCc5ccccc5C4)C(=O)[C@@H]3C2)c1	i	i	-8%	-25%	?	/	/	/	/
O=C(NCc1ccccn1)c1nc2sccn2c1-c1ccncc1	/	0%	/	-27%	5%	/	/	/	/
COC[C@@H]1CN(Cc2cccc(OC)c2OC)C[C@H]1c1ccccn1	i	i	-7%	?	?	/	/	/	/
O=C(c1[nH]nc2c1CCc1ccccc1-2)N1CCC(c2noc(-c3cccnc3)n2)C1 (centres undefined)	i	i	13µM*	?	35µM*	22µM*	24µM*	-3%	22µM*
COC(=O)c1ccc2nc(CO[C@H]3CN(Cc4ccc(Cl)cc4)C[C@H]3F)[nH]c2c1	i	i	32µM*	89µM*	?	40µM*	35µM*	-11%[86.2 µM]	35µM*
O=C(CN1CCCc2nc(-c3ccccc3)ncc2C1=O)NCCc1c[nH]c2ccccc12	i	3%	10µM*	?	?	27µM*	?	-10%	22µM*
Cc1nn2c(c1-c1ccccc1[S+](C)(=O)[O-])N(Cc1ccc(C(=O)O)s1)CCC2	i	-10%[88.5 µM]	3.2µM*	13µM*	?	9.9µM*	28µM*	3%[86.2 µM]	5µM*
COc1ccccc1-n1c(=O)c(C(=O)N2CCN(C(=O)C3CC3)CC2)nc2cccnc21	/	-2%	/	-5%	?	/	/	/	/
Cn1nc(-c2ccncc2)cc1NC(=O)Cc1ccccc1	/	i	/	?	0%[172 µM]	/	/	/	/
COCCN1Cc2sccc2N(CC(O)COc2ccc(OC)cc2)CCC1=O (centres undefined)	/	/	/	-33%	?	/	/	/	/
SMILES	FLuc inh	GPT2 inhibitor	NPR1 antag	3T3 cytotox	HEK293 tox	NPR1 antag cnf	Npr2 selectivity	FLuc counter	GloSensor ctrl
Cc1ccccc1CN1CCc2nc(C(=O)NCc3ccncc3)oc2CC1	i	i	22µM*	?	?	31µM*	31µM*	-2%[86.2 µM]	25µM*
CC1(COc2cccnc2)COc2ccc(C(=O)NCc3ccc(F)cc3)cc2N1 (centres undefined)	i	-14%[88.5 µM]	35µM*	?	56µM*	31µM*	31µM*	2%[86.2 µM]	25µM*
COCCOc1cc(C)c2c(c1C)C[C@H](C(C)C(=O)N1CCSCC1)CC2 (some centres undefined)	i	-10%[88.5 µM]	?	?	?	/	/	/	/
Cc1ccc(Nc2ccnc(N3CCCC(C(=O)NC(C)C)C3)n2)cc1 (centres undefined)	/	-6%	/	?	?	/	/	/	/
Cn1ncc(N2CCC(NC(=O)Cc3ccsc3)CC2)cc1=O	i	i	3%	-9%	i	/	/	/	/
Cc1ccc([S+](=O)([O-])N2CCC(C(=O)N3CCC(N4Cc5cccn5C4=O)CC3)CC2)cc1	/	2%	/	?	?	/	/	/	/
CN(Cc1cccc2cnccc12)C(=O)c1cc(COc2ccc(F)cc2F)on1	i	i	11µM*	?	?	24µM*	22µM*	-1%	19µM*
O=C(NCCc1ccccc1)c1cnc2n[nH]c(-c3ccccc3)c2n1	i	i	-17%[70.6 µM]	?	-26%[172 µM]	/	/	/	/

Compound activity: PubChem BioAssay, National Center for Advancing Translational Sciences (NCATS)
